The source of these data is PubChem BioAssay (NCATS).

Records with an inconclusive call do not appear. A number with no mark means an inactive call. Activity calls are given as the source filed them. The call rests on the fitted dose curve; in most records, active means well fitted inhibition curve with a large enough effect; inconclusive means small, poorly fitted or top-dose-only effect; inactive means flat fitted curve, though single readings scatter.
On the % scale 0 is the no-effect control and ±100 the full control effect; potency means the concentration at half of the fitted maximal effect.

The test system of one assay is CRL-7250. Nature of the assay: Cytotoxic Profiling of Annotated Libraries Using Quantitative High-Throughput Screening (AID 1296008). Further: nearly all actives have a fitted effect of over 60% in size. The following applies: Five cell lines viability, CellTiter-Glo ATP luminescence, 48-72 h; max response: active compounds read low. The essentials:
(§1)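 Cytotoxicity was measured as CellTiter-Glo ATP luminescence, read after 10 min at room temperature. Compound treatment of the cells lasted 48 or 72 hr at 37 degrees Celsius in a qHTS format.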
On the technique in general: ATP-based viability assays read luminescence as a measure of living cells.
Regarding `C[C@@H]1C[C@H]2[C@@H]3CCC4=CC(=O)C=C[C@]4(C)[C@@]3(F)[C@@H](O)C[C@]2(C)[C@@]1(O)C(=O)COC(=O)c1ccncc1`, the max response is -11%.
Consider `O=C(C1CCCCC1)N1CC(=O)N2CCCc3ccccc3C2C1` (configuration not stated), for which the outcome was inactive.
As for `O=c1[nH]sc2cc(Cl)ccc12`, the max response was -108%.
Regarding `Nc1ncnc2c1ncn2Cc1c(F)cccc1Cl`, the max response is -8.42%.
On to `CC(Oc1c(Cl)cccc1Cl)C1=NCCN1` (configuration not stated), for which the max response is -2.82%.
For `CCCCCCCCCCCCCCCCCCN(C)C`, the max response was -11.6%.
With `CCN(CC)CC(=O)OCC(=O)[C@@]1(O)CC[C@H]2[C@@H]3CCC4=CC(=O)CC[C@]4(C)[C@H]3[C@@H](O)C[C@@]21C`, the compound was classed as inactive.
With `C[C@H](CN1CCCC1)C(=O)c1ccc(C(F)(F)F)cc1`, the max response was 3.63%.
Take `CCN1CCCC1CN` (configuration not stated): the max response is 3.84%.
With `CO[C@@H]1[C@@H](OC)[C@H](C)[C@@](O)(CC(=O)O)O[C@H]1[C@H](C)[C@H]1O[C@@]2(CC[C@@](C)([C@H]3CC[C@@](C)([C@@H]4O[C@@H]([C@H]5O[C@](C)(O)[C@H](C)C[C@@H]5C)C[C@@H]4OC4C[C@H](OC)[C@@H](OC)[C@H](C)O4)O3)O2)C[C@H](O)[C@H]1C` (some centres not stated), the Potency is 0.944 µM (active).
Take `CCCCCOc1ccccc1/C(=C\SC)n1ccnc1`: the max response was -4.59%.
On to `Cc1ccc(C(=O)C(=O)O)cc1C`, for which the max response was -7.54%.
On to `O=C(Nc1ccc(S(=O)(=O)N2CCOCC2)cc1)c1cc(Cl)ccc1NS(=O)(=O)c1ccc(Cl)s1`, for which the max response was -9.47%.
Consider `CN1[C@@H]2CC[C@H]1CC(NC(=O)n1c(=O)[nH]c3ccccc31)C2` (some centres not stated), for which the max response was -3.19%.
With `CCCCCN(CCCOC)C(=O)C(CCC(=O)O)NC(=O)c1ccc(Cl)c(Cl)c1` (configuration not stated), the max response was -0.363%.
On the same count and under the same terms, the value for `Cc1oc(-c2ccccc2)nc1CCC(=O)c1ccc(CC2SC(=O)NC2=O)cc1` (configuration not stated) was -17.6%.
Take `Nc1ccc2c(c1)CN1C(=O)c3ccccc3C1=N2`: the Potency is 8.2 µM (active).
In the case of `CCC(=O)O[C@]1(C(=O)COC)[C@@H](C)C[C@H]2[C@@H]3CCC4=CC(=O)C=C[C@]4(C)C3(F)[C@@H](O)C[C@@]21C` (some centres not stated), the result was inactive.
On the same count and under the same terms, the value for `Cc1cnc(NS(=O)(=O)c2ccc(N)cc2)nc1` was “inactive”.
As to `O=C(O)Cc1ccccc1Oc1ccc(Cl)cc1Cl`, the max response is 1.12%.
For the compound `COc1ccc2c(c1)c(CC(=O)OC/C=C(\C)CC/C=C(\C)CCC=C(C)C)c(C)n2C(=O)c1ccc(Cl)cc1`, the result was inactive.
For `COCCOCC(OC)OC`, the max response is -5.92%.
Still for that read-out and setting: the result for `COCCc1ccc(OCC2CO2)cc1` (configuration not stated) reads 1.12%.

Another assay concerns HEK293. Described as above. The following applies: Five cell lines viability, CellTiter-Glo ATP luminescence, 48-72 h; max response: active compounds read low. The essentials: as §1
With `CCC1=C[C@@H]2CN(C1)Cc1c([nH]c3ccccc13)[C@@](C(=O)OC)(c1cc3c(cc1OC)N(C)[C@H]1[C@@](O)(C(=O)OC)[C@H](OC(C)=O)[C@]4(CC)C=CCN5CC[C@]31[C@@H]54)C2`, the Potency is 0.0084 µM (active).
As to `OC1(c2ccc(Cl)cc2)CCNCC1`, the result was inactive.
As for `CCCCN(CCN(CCCC)C(=O)N1CCOCC1)C(=O)N1CCOCC1`, the max response was -9.35%.
On to `CC(=O)Oc1ccc(C2(c3ccc(OC(C)=O)cc3)Oc3ccccc3NC2=O)cc1`, for which the Potency was 7.5 µM (active).
With `CCCCCCCCCCCCCCCCCCNC(=O)OC1CCN(C(=O)OC[C@H](COC(=O)N(Cc2cccc[n+]2CC)C(=O)c2ccccc2OC)OC)CC1`, the Potency is 7.5 µM (active).
Consider `O=C(CCCl)NCc1ccccc1`, for which the max response is -4.62%.
Consider `Nc1ccc2cc3ccc(N)cc3nc2c1`, for which the Potency is 2.37 µM (active).
Take `CN(C)C(=O)CNC(=O)Cc1ccccc1`: the max response is -9.26%.
Still for that read-out and setting: the value for `CCNC(=O)NCCCOc1cccc(CN2CCCCC2)c1` was -59.3%.
Take `CCN(CC)CC(=O)Nc1c(C)cccc1C(=O)OC`: the max response is 2.01%.
With `CCCCCCOC(=O)NC(=N)c1ccc(NCc2nc3cc(C(=O)N(CCC(=O)OCC)c4ccccn4)ccc3n2C)cc1`, the Potency was 10.6 µM (active).
Take `CC1(C)OC(=O)Nc2ccc(Br)cc21`: the outcome was inactive.
Turning to `CC(C)(C)NCC(O)COc1ccccc1OCC1CCCO1` (configuration not stated), the max response is -1.05%.
On the same count and under the same terms, the value for `COC(=O)c1c(Cl)c(Cl)c(C(=O)OC)c(Cl)c1Cl` was -21.7%; that for `CCN(CC)CCN` was 2.25%.
Same read-out and setting: the value for `c1ccc2occc2c1` was -7.13%.
In the case of `C[C@@H]1C[C@H]2[C@@H]3CCC4=CC(=O)C=C[C@]4(C)[C@@]3(F)[C@@H](O)C[C@]2(C)[C@@]1(O)C(=O)COC(=O)c1ccncc1`, the max response is -6.52%.
Consider `O=C(C1CCCCC1)N1CC(=O)N2CCCc3ccccc3C2C1` (configuration not stated), for which the call was inactive.
On to `O=c1[nH]sc2cc(Cl)ccc12`, for which the max response is -119%.
As for `Nc1ncnc2c1ncn2Cc1c(F)cccc1Cl`, the compound was classed as inactive.
On to `CC(Oc1c(Cl)cccc1Cl)C1=NCCN1` (configuration not stated), for which the max response was 4.99%.
Take `CCCCCCCCCCCCCCCCCCN(C)C`: the max response is -2.54%.
Same read-out and setting: the value for `CCN(CC)CC(=O)OCC(=O)[C@@]1(O)CC[C@H]2[C@@H]3CCC4=CC(=O)CC[C@]4(C)[C@H]3[C@@H](O)C[C@@]21C` was 0.946%.
On the same count and under the same terms, the value for `C[C@H](CN1CCCC1)C(=O)c1ccc(C(F)(F)F)cc1` was -20.1%.
With `CCN1CCCC1CN` (configuration not stated), the compound was classed as inactive.
`CO[C@@H]1[C@@H](OC)[C@H](C)[C@@](O)(CC(=O)O)O[C@H]1[C@H](C)[C@H]1O[C@@]2(CC[C@@](C)([C@H]3CC[C@@](C)([C@@H]4O[C@@H]([C@H]5O[C@](C)(O)[C@H](C)C[C@@H]5C)C[C@@H]4OC4C[C@H](OC)[C@@H](OC)[C@H](C)O4)O3)O2)C[C@H](O)[C@H]1C` (some centres not stated): the Potency was 0.237 µM (active).
For the compound `CCCCCOc1ccccc1/C(=C\SC)n1ccnc1`, the Potency was 26.6 µM (active).
`Cc1ccc(C(=O)C(=O)O)cc1C`: the call was inactive.
Turning to `O=C(Nc1ccc(S(=O)(=O)N2CCOCC2)cc1)c1cc(Cl)ccc1NS(=O)(=O)c1ccc(Cl)s1`, the outcome was inactive.
As to `CN1[C@@H]2CC[C@H]1CC(NC(=O)n1c(=O)[nH]c3ccccc31)C2` (some centres not stated), the max response was -4.57%.
Same read-out and setting: the result for `CCCCCN(CCCOC)C(=O)C(CCC(=O)O)NC(=O)c1ccc(Cl)c(Cl)c1` (configuration not stated) reads -5.64%.
In the case of `Cc1oc(-c2ccccc2)nc1CCC(=O)c1ccc(CC2SC(=O)NC2=O)cc1` (configuration not stated), the result was inactive.
On to `Nc1ccc2c(c1)CN1C(=O)c3ccccc3C1=N2`, for which the Potency is 5.8 µM (active).
For `CCC(=O)O[C@]1(C(=O)COC)[C@@H](C)C[C@H]2[C@@H]3CCC4=CC(=O)C=C[C@]4(C)C3(F)[C@@H](O)C[C@@]21C` (some centres not stated), the max response was -13.2%.
Regarding `Cc1cnc(NS(=O)(=O)c2ccc(N)cc2)nc1`, the max response was -11.8%.
With `O=C(O)Cc1ccccc1Oc1ccc(Cl)cc1Cl`, the max response is 3.66%.
On to `COc1ccc2c(c1)c(CC(=O)OC/C=C(\C)CC/C=C(\C)CCC=C(C)C)c(C)n2C(=O)c1ccc(Cl)cc1`, for which the max response was -3.27%.
With `COCCOCC(OC)OC`, the max response was -49.7%.
On the same count and under the same terms, the value for `COCCc1ccc(OCC2CO2)cc1` (configuration not stated) was 1.88%.
